Among the test systems are SR leukemia; RPMI-8226 leukemia; OVCAR-8 ovarian; OVCAR-5 ovarian; OVCAR-4 ovarian; SK-OV-3 ovarian; IGROV1 ovarian; OVCAR-3 ovarian; HS 578T breast; NCI/ADR-RES ovarian; T-47D breast; BT-549 breast; MDA-MB-435 melanoma; SW-620 colon; MCF7 breast; KM12 colon.
Common to all, as to assay: NCI-60 one-dose screen, 48 h (100 = growth as untreated, 0 = no growth, -100 = all killed)
In a further test the test system is HCT-116 colon. The note with it: 10 µM unless noted.
Another test has as its system HCC-2998 colon. The following applies: 10 µM unless noted.

“And” between values parts separate entries of the source, which are not always exact repeats. Identical values can stand only once. About 83,000 compounds went through this panel and 20% of them were active in at least one assay; those are over-represented in the sample as a whole.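 96-well plates, one dose, 48 hours. Percent growth reported; active if below 10.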 The source made the active and inactive calls.

Regarding `N#CC(C#N)=C/C=C/c1cccc([N+](=O)[O-])c1`, the growth is -3.67% (active) and 3.74% (active) in the test on SR leukemia (10 µM unless noted); -16.2% (active) and -9.65% (active) with RPMI-8226 leukemia (10 µM unless noted); -22.1% (active) and -35.4% (active) in the test with OVCAR-8 ovarian (10 µM unless noted); 23.1% (inactive) and -10.2% (active) in the test on OVCAR-5 ovarian (10 µM unless noted); 31.9% (inactive) and 21.2% (inactive) in the test with OVCAR-4 ovarian (10 µM unless noted); 55.6% (inactive) and 35.8% (inactive) in the test on SK-OV-3 ovarian (10 µM unless noted). The growth is 24% (inactive) and -7.91% (active) with IGROV1 ovarian (10 µM unless noted); -9.85% (active) and -42.4% (active) in the test with OVCAR-3 ovarian (10 µM unless noted); -9.4% (active) and -4.55% (active) with HS 578T breast (10 µM unless noted); 5.66% (active) and -10.2% (active) in the test on NCI/ADR-RES ovarian (10 µM unless noted); 39.1% (inactive) and 17% (inactive) in the test with T-47D breast (10 µM unless noted); 57.1% (inactive) with BT-549 breast (10 µM unless noted). Further, the growth in the test with MDA-MB-435 melanoma (10 µM unless noted) is 6.2% (active) and -53.1% (active); in the test on SW-620 colon (10 µM unless noted), 2.75% (active) and -71.6% (active); in the test on MCF7 breast (10 µM unless noted) it was 32.4% (inactive) and 18% (inactive); with HCT-116 colon it was -64.6% (active) and -91.7% (active); with HCC-2998 colon, -79.1% (active) and -79.8% (active); with KM12 colon (10 µM unless noted), 8.85% (active) and -76.4% (active).
Take `Nc1ccccc1SC1CC(=O)N(c2cccc3ccccc23)C1=O` (centres undefined): the growth in the test with SR leukemia (10 µM unless noted) was 88% (inactive); with RPMI-8226 leukemia (10 µM unless noted) it was 86.3% (inactive); with OVCAR-8 ovarian (10 µM unless noted), 92.2% (inactive); in the test on OVCAR-5 ovarian (10 µM unless noted) it was 101% (inactive); with OVCAR-4 ovarian (10 µM unless noted), 93.6% (inactive); in the test on SK-OV-3 ovarian (10 µM unless noted) it was 88.6% (inactive). Further, the growth was 99.1% (inactive) in the test on IGROV1 ovarian (10 µM unless noted); 101% (inactive) in the test with OVCAR-3 ovarian (10 µM unless noted); 97.9% (inactive) with HS 578T breast (10 µM unless noted); 96.1% (inactive) in the test with NCI/ADR-RES ovarian (10 µM unless noted); 90.4% (inactive) in the test on T-47D breast (10 µM unless noted); 102% (inactive) with BT-549 breast (10 µM unless noted). Moreover, the growth in the test on MDA-MB-435 melanoma (10 µM unless noted) is 88.7% (inactive); in the test on SW-620 colon (10 µM unless noted), 94.4% (inactive); in the test on MCF7 breast (10 µM unless noted), 88.2% (inactive); with HCT-116 colon, 89.4% (inactive); in the test on HCC-2998 colon, 100% (inactive); with KM12 colon (10 µM unless noted), 101% (inactive).
In the case of `CC1=CCC2CC1C2(C)C` (centres undefined), the growth in the test with SR leukemia (10 µM unless noted) was 96.9% (inactive) and 91.4% (inactive); in the test with RPMI-8226 leukemia (10 µM unless noted), 137% (inactive) and 120% (inactive); with OVCAR-8 ovarian (10 µM unless noted), 97.7% (inactive) and 95.8% (inactive); in the test with OVCAR-5 ovarian (10 µM unless noted), 80.1% (inactive) and 74.2% (inactive); in the test with OVCAR-4 ovarian (10 µM unless noted), 112% (inactive) and 109% (inactive); in the test on SK-OV-3 ovarian (10 µM unless noted), 114% (inactive) and 99% (inactive). The growth in the test with IGROV1 ovarian (10 µM unless noted) is 35.4% (inactive); in the test with OVCAR-3 ovarian (10 µM unless noted) it was 89.2% (inactive) and 95.1% (inactive); in the test on HS 578T breast (10 µM unless noted) it was 81.8% (inactive); with NCI/ADR-RES ovarian (10 µM unless noted), 102% (inactive) and 81.8% (inactive); with T-47D breast (10 µM unless noted), 105% (inactive) and 102% (inactive); with BT-549 breast (10 µM unless noted), 71.6% (inactive) and 68.8% (inactive). Besides, the growth is 98.3% (inactive) and 94.2% (inactive) in the test on MDA-MB-435 melanoma (10 µM unless noted); 101% (inactive) and 103% (inactive) in the test with SW-620 colon (10 µM unless noted); 98.1% (inactive) and 91.6% (inactive) with MCF7 breast (10 µM unless noted); 92.2% (inactive) in the test on HCT-116 colon; 42.3% (inactive) in the test with HCC-2998 colon; 100% (inactive) and 110% (inactive) in the test on KM12 colon (10 µM unless noted).
In the case of `CC1(C)OB(c2ccc(Cn3cc(F)c(=O)[nH]c3=O)cc2)OC1(C)C`, the growth is 106% (inactive) in the test on SR leukemia (10 µM); 39.5% (inactive) with SR leukemia (50 µM); 107% (inactive) with RPMI-8226 leukemia (10 µM); 68.1% (inactive) in the test on RPMI-8226 leukemia (50 µM); 106% (inactive) with OVCAR-8 ovarian (10 µM); 75.1% (inactive) in the test on OVCAR-8 ovarian (50 µM). The growth with OVCAR-5 ovarian (10 µM) is 97.5% (inactive); with OVCAR-5 ovarian (50 µM), 70.4% (inactive); in the test with OVCAR-4 ovarian (10 µM), 111% (inactive); in the test on OVCAR-4 ovarian (50 µM), 69.9% (inactive); in the test with SK-OV-3 ovarian (10 µM) it was 114% (inactive); with SK-OV-3 ovarian (50 µM), 69% (inactive). Besides, the growth was 98.8% (inactive) in the test with IGROV1 ovarian (10 µM); 44.1% (inactive) in the test with IGROV1 ovarian (50 µM); 104% (inactive) in the test on OVCAR-3 ovarian (10 µM); 4.62% (active) in the test with OVCAR-3 ovarian (50 µM); 100% (inactive) in the test with HS 578T breast (10 µM); 37% (inactive) in the test with HS 578T breast (50 µM). In addition, the growth with NCI/ADR-RES ovarian (10 µM) was 102% (inactive); in the test with NCI/ADR-RES ovarian (50 µM) it was 94.1% (inactive); in the test with T-47D breast (10 µM), 102% (inactive); in the test with T-47D breast (50 µM), 49.3% (inactive); in the test with BT-549 breast (10 µM) it was 104% (inactive); in the test on BT-549 breast (50 µM), 40.1% (inactive). Further, the growth is 83.6% (inactive) in the test on MDA-MB-435 melanoma (10 µM); 4.27% (active) in the test with MDA-MB-435 melanoma (50 µM); 95.8% (inactive) with SW-620 colon (10 µM); 34.2% (inactive) with SW-620 colon (50 µM); 100% (inactive) with MCF7 breast (10 µM); 19.1% (inactive) in the test on MCF7 breast (50 µM). Also, the figures for the growth in the test on KM12 colon (10 µM) and in the test on KM12 colon (50 µM) were 99% (inactive) and 26.4% (inactive), respectively.
Turning to `CCN(CC)CCCC(C)Nc1cnc(C(=O)Nc2cc(F)cc3cccnc23)cn1` (centres undefined), the growth is 2.84% (active) and 21.7% (inactive) in the test on SR leukemia (10 µM unless noted); 75.1% (inactive) and 2.28% (active) with RPMI-8226 leukemia (10 µM unless noted); 60.5% (inactive) and -43.9% (active) in the test with OVCAR-8 ovarian (10 µM unless noted); 77.1% (inactive) and -24.2% (active) in the test with OVCAR-5 ovarian (10 µM unless noted); 12.2% (inactive) and -83.5% (active) in the test with OVCAR-4 ovarian (10 µM unless noted); 98.3% (inactive) and 25.8% (inactive) in the test with SK-OV-3 ovarian (10 µM unless noted). The growth was 41.7% (inactive) and -21.9% (active) with IGROV1 ovarian (10 µM unless noted); 5.41% (active) and -79.1% (active) in the test with OVCAR-3 ovarian (10 µM unless noted); 69.3% (inactive) and 13.7% (inactive) in the test on HS 578T breast (10 µM unless noted); 66.8% (inactive) and 11.6% (inactive) with NCI/ADR-RES ovarian (10 µM unless noted); 14.3% (inactive) and -49.5% (active) in the test with T-47D breast (10 µM unless noted); 77.4% (inactive) and -40.1% (active) in the test on BT-549 breast (10 µM unless noted). The growth in the test with MDA-MB-435 melanoma (10 µM unless noted) was 25.5% (inactive) and 3.24% (active); with SW-620 colon (10 µM unless noted), 24.3% (inactive) and -78.8% (active); in the test with MCF7 breast (10 µM unless noted) it was 2.31% (active) and -37.5% (active); with HCT-116 colon, 9.52% (active) and -66.7% (active); in the test on HCC-2998 colon, 66.7% (inactive) and 14.1% (inactive); in the test with KM12 colon (10 µM unless noted), 75.3% (inactive) and -92.3% (active).
